The values below come from PubChem BioAssay (Tox21).

SMILES strings stand for the structures. Results filed as inconclusive are left out. A call without a number means that no potency is given here. Calls of active or inactive are those of the source. Calls come from the whole dose curve; as a rule, active = well fitted activation curve with a large enough effect in the signal ratio in the repeat runs (not every such curve was filed as active); inconclusive = weak or mixed curves, or effect the other way; inactive = flat fitted curve, though single readings scatter; the % refers to the signal ratio.

In this test the target is Estrogen receptor beta (Homo sapiens) (UniProt Q92731). The test can be described thus: qHTS assay to identify small molecule agonists of the estrogen receptor beta (ER-beta) signaling pathway (AID 1259377). As to conditions: ER-beta-UAS-bla HEK293T, beta-lactamase FRET ratio, 16 h; series mostly up to 92.4 µM. The text has this: U.S. Tox21 Program National Center for Advancing Translational Sciences [NCATS] NIH Chemical Genomics Center [NCGC] U.S. Environmental Protection Agency [EPA] National Institutes of Environmental Health Sciences [NIEHS] National Toxicology Program [NTP] U.S. Food and Drug Administration [FDA] Tox21 Assay Overview: Estrogen receptor (ER), a nuclear hormone receptor, plays an important role in development, metabolic homeostasis and reproduction. Two subtypes of ER, ER-alpha and ER-beta, have similar expression patterns with some uniqueness in both types. Endocrine disrupting chemicals (EDCs) and their interactions with steroid hormone receptors like ER causes disruption of normal endocrine function. To identify the compounds that activate ER signaling, an ER beta-UAS-bla GripTite cell line (Life technologies, Madison, WI, USA) containing a beta-lactamase reporter gene under the control of an Upstream Activator Sequence (UAS) was used to screen Tox21 10K compound library.
Sequence of Estrogen receptor beta (Homo sapiens) (Q92731 whole entry, looked up): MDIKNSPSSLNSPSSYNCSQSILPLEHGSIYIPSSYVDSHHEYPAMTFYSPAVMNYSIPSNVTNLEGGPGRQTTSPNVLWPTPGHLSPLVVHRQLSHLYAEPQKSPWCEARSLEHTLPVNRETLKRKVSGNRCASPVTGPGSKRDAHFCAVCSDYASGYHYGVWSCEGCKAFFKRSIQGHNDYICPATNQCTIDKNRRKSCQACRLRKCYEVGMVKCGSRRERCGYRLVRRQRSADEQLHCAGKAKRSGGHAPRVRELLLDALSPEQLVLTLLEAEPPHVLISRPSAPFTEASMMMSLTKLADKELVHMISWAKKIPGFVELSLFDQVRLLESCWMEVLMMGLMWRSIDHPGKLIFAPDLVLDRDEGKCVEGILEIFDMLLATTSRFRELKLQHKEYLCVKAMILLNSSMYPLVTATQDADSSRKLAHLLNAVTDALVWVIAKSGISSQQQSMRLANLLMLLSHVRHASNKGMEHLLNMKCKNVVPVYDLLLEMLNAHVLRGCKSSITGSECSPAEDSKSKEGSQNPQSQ
Tox21 Assay Protocol Summary: ER-beta-UAS-bla HEK293T cells were dispensed at 2,000 cells/5 uL of assay medium containing 2% charcoal stripped FBS per well into black wall/clear-bottom 1536-well plates using a Multidrop Combi (ThermoFisher Scientific, Waltham, MA) dispenser. After the assay plates were incubated at a 37C and 5% CO2 for 6 hr, 23 nL of compounds dissolved in DMSO, positive controls or DMSO only was transferred to the assay plate by a Pintool station (Kalypsys, San Diego, CA). The plates were incubated at 37C and 5% CO2 for 16 hr. Then 1 uL of LiveBLAzerTM B/G FRET substrate was added using a BioRAPTR FRD (Flying Reagent Dispenser, Aurora Discovery, San Diego, CA). After the plates were incubated at room temperature for 2 hours, fluorescence intensity was measured by an Envision plate reader (PerkinElmer, Shelton, CT).
On the technique in general: In qHTS, concentration-response curves come from the screen itself.
Regarding `CCN(CC)CC(=O)Nc1c(C)cccc1C(=O)OC`, the Potency result was “inactive”. On to `O=C(O)CCC(=O)c1ccc(-c2ccccc2)cc1`, for which the Potency result was “inactive”.

In the case of `Cc1cn([C@H]2C[C@H](F)[C@@H](CO)O2)c(=O)[nH]c1=O`, the Potency result is “inactive”.

Consider `CCN(CC)C(=O)N1CCN(C)CC1`, for which the Potency result was “inactive”. `O=C(O)c1cccc(C[C@@H]2COc3ccc(OCc4nc5cc(F)ccc5s4)cc3[C@@H]2O)c1`: the Potency result was “inactive”. `O=C(c1ccccc1)C1CCC1`: the Potency entry was “inactive”. As for `Cc1ccc(Cl)cc1N`, the Potency result is “inactive”. For the compound `O=S(=O)(Cl)c1c(Cl)cccc1Cl`, the Potency result was “inactive”. As to `CC(=O)c1ccc[nH]1`, the Potency entry was “inactive”.

In the case of `CCCOC(=O)c1c(Cl)c(Cl)c(Cl)c(Cl)c1C(=O)OCCC`, the Potency entry was “inactive”. On the same count and under the same terms, to `Cc1ccc(N(CC2=NCCN2)c2cccc(O)c2)cc1` belongs “inactive”; to `CCN(CC)c1ccc(C(=C2C=CC(=[N+](CC)CC)C=C2)c2ccc(S(=O)(=O)O)cc2S(=O)(=O)[O-])cc1`, “inactive”; to `OCC(CO)n1cnc(-c2ccc(F)cc2)c1-c1ccnc(Oc2ccccc2)n1`, “inactive”. Regarding `CC(C)(C)C(O)/C=C/c1ccc2c(c1)OCO2` (stereo not given), the Potency entry was “inactive”.

Take `CCOCCC(=O)OCC`: the Potency result was “inactive”. With `O=C(NS(=O)(=O)/C=C/c1ccccc1)c1ccc(F)cc1Cl`, the Potency result was “inactive”.

On to `c1ccc(CCCc2ccncc2)cc1`, for which the Potency result was “inactive”.

As to `CCN(CC)CCOC(=O)C(c1ccccc1)c1ccccc1`, the Potency result is “inactive”. With `O=C(O)c1ccc(O)cc1O`, the Potency entry was “inactive”. In the case of `CCN(CC)C(=O)/C(C#N)=C/c1cc(O)c(O)c([N+](=O)[O-])c1`, the Potency result is “inactive”. For `CCCCCCCCCCCCCOC(=O)CCSCCC(=O)OCCCCCCCCCCCCC`, the activation is -0.464% [at 19 µM] (inactive). On to `CCN(Cc1cccc(S(=O)(=O)O)c1)c1ccc(C(=C2C=CC(=[N+](CC)Cc3cccc(S(=O)(=O)O)c3)C=C2)c2ccccc2S(=O)(=O)[O-])cc1`, for which the Potency result was “inactive”. As for `Cc1cc([N+](=O)[O-])ccc1N`, the Potency entry is “inactive”.

As to `CC[C@H]1OC(=O)[C@H](C)[C@@H](O[C@H]2C[C@@](C)(OC)[C@@H](O)[C@H](C)O2)[C@H](C)[C@@H](O[C@@H]2O[C@H](C)C[C@H](N(C)C)[C@H]2O)[C@](C)(O)C[C@@H](C)CN(C)[C@H](C)[C@@H](O)[C@]1(C)O`, the Potency entry was “inactive”.

In the case of `CC(C(=O)O)c1ccc(C(=O)c2cccs2)cc1` (stereo not given), the Potency entry was “inactive”. In the case of `O=C(CCS)OCC(COC(=O)CCS)(COC(=O)CCS)COC(=O)CCS`, the Potency result is “inactive”. Turning to `CCCCOC(=O)CCCCC(=O)OCCCC`, the Potency entry was “inactive”.

As to `CC(=O)N[C@@H](Cc1ccc(O)cc1)C(=O)O`, the Potency entry was “inactive”. Consider `O[C@@H](CNC[C@H](O)[C@H]1CCc2cc(F)ccc2O1)[C@@H]1CCc2cc(F)ccc2O1`, for which the Potency result is “inactive”. Regarding `CCCCCCCCCCCCCC(=O)OCC(O)CO` (stereo not given), the Potency result was “inactive”. For the compound `CC(=O)NCCO`, the Potency entry was “inactive”. In the case of `CO[C@@H]1[C@@H](OC)[C@H](C)[C@@](O)(CC(=O)O)O[C@H]1[C@H](C)[C@H]1O[C@@]2(CC[C@@](C)([C@H]3CC[C@@](C)([C@@H]4O[C@@H]([C@H]5O[C@](C)(O)[C@H](C)C[C@@H]5C)C[C@@H]4OC4C[C@H](OC)[C@@H](OC)[C@H](C)O4)O3)O2)C[C@H](O)[C@H]1C` (stereo not given in full), the Potency result is “inactive”. In the case of `Nc1c(Cl)cc(Cl)cc1[N+](=O)[O-]`, the Potency result is “inactive”. As to `Nc1nc2ccc(OC(F)(F)F)cc2s1`, the Potency entry is “inactive”. `CC(C)(C)CCCCCCOC(=O)c1ccccc1C(=O)OCCCCCCC(C)(C)C`: the Potency result is “inactive”. Consider `CSSc1ccoc1C`, for which the Potency result was “inactive”. Turning to `COC(=O)Nc1nc2ccc(C(=O)C3CC3)cc2[nH]1`, the Potency result is “inactive”.

Consider `CCCCCCOC(=O)CCCCC`, for which the Potency result is “inactive”. Still for that read-out and setting: to `C=C(C)C(=O)OCCC(F)(F)C(F)(F)C(F)(F)C(F)(F)C(F)(F)C(F)(F)F` belongs “inactive”; to `CC(=O)OCC(C)C`, “inactive”.
